Source: PubChem BioAssay (National Center for Advancing Translational Sciences (NCATS))
CRE-bla Fsk – Cell signaling CRE-BLA (Fsk stim); CHO CRE-bla reporter (cAMP response element driving beta-lactamase), forskolin EC10, beta-lactamase ratio; Potency, µM (top dose mostly 38.2 µM), inactives show at the highest dose activity change, negative = inhibition, hits mostly activators; hit rate 2.5% among 71,000; active = well fitted activation curve with a large enough effect in the signal ratio, with a control signal flat, not every such curve was filed as active; inconclusive = small, poorly fitted or top-dose-only effect, or effect the other way, or a change in a side signal; the % refers to the signal ratio; also: % of control where 0% means no effect
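qHTS titration format; CRE-bla CHO reporter; stimulus EC10 NKH 477, a water-soluble forskolin. Read: CCF4 460/530 nm ratio. Potency expressed as AC50 for activators or inhibitors.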
Tau fil binding – qHTS Assay for Tau Filament Binding; recombinant tau filaments, thioflavin S fluorescence, 15 h; filaments grown with octadecylsulfate alongside compound; Potency, µM (top dose mostly 57.1 µM), inactives show at the top dose activity change, negative = inhibition; hit rate 2% among 71,000;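 also: % is scaled to controls: 0 for no effect and ±100 for the full control effect; actives lower thioflavin S fluorescence by blocking filaments or displacing dye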
Target sequence (P10636 whole entry, looked up): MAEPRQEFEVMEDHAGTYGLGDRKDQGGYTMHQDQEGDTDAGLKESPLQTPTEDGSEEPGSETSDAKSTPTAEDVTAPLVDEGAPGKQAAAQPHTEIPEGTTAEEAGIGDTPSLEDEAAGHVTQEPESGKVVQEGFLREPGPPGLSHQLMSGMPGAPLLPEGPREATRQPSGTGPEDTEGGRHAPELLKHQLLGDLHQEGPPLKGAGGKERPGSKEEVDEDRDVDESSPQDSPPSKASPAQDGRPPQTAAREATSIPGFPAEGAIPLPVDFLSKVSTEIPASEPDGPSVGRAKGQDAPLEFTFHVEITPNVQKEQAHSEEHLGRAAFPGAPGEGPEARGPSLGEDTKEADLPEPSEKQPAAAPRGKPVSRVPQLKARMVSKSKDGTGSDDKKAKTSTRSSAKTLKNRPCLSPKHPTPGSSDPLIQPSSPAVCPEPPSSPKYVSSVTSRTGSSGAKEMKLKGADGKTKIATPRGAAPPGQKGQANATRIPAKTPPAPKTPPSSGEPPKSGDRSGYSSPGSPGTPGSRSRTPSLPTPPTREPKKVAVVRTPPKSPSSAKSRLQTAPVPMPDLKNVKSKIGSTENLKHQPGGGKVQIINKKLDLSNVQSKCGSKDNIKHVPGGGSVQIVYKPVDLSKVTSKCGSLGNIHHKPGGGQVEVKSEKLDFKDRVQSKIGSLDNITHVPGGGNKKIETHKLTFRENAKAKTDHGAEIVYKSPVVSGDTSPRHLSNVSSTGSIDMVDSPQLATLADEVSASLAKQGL
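Quantitative HTS: thioflavine S signal from ODS-induced tau filaments, excited at 450 nm, emission 510 nm. Conditions: 1 uM tau, 30 uM ODS, 15 h at 37 C, pH 7.4.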
15-hLO inh – qHTS Assay for Inhibitors of 15-hLO (15-human lipoxygenase); purified 15hLO-1, xylenol orange hydroperoxide absorbance; Potency, µM (series often up to 57.1 µM), for inactives: at the top dose activity change, negative = inhibition, most hits filed as inhibitors; hit rate 1.4% among 74,000; also: % is scaled to controls: 0 for no effect and ±100 for the full control effect; nearly all actives have a fitted effect of over 55% in size
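40 nM 15hLO-1 + cpd, 15 min RT; start w/ 50 uM AA (final), 6 min RT; stop/detect w/ 200 uM XO + 300 uM Fe(II) in 50 mM H2SO4, 30 min; A573/A405. Buffer 25 mM Hepes pH 7.5, 0.01% Triton X-100. No-enzyme wells as negative control.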
IkB sig inh – IkB Signaling | ABC-DLBCL IkBa-CBG/CBR dual luciferase ratio, 4 h; response scale: scaled: untreated 0%, proteasome inhibitor 100% | hit rate 0.04% among 110,000 | Potency, µM (top dose mostly 57.1 µM), without a hit: at the highest dose IkBa stabilization activation | AID 445, 2006; active = well fitted curve in the direction sought with a large enough effect in the signal ratio, not every such curve was filed as active; inconclusive = small, poorly fitted or top-dose-only effect, or a change in a side signal; the % refers to the signal ratio;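 also: the direction sought is a rising ratio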
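In this assay, an IκBα–CBG68 fusion accumulates when IKK-driven degradation is blocked; native CBR normalizes for cell number. OCI-Ly3 cells were treated 4 h with compound and doxycycline, then green and red light read after Chroma-Glo addition.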
Hsp90 Hop PPI – qHTS Assay for Disrupters of an Hsp90 Co-Chaperone Interaction; Potency, µM (highest dose often 57 µM), inactives show top-dose activity change, negative = inhibition; hit rate 0.44% among 71,000; AlphaScreen TPR2A-His6 binding biotin-Hsp90 C-terminal peptide; Hsp90 C-terminal peptide / TPR2A (Hop) interaction, human; active = well fitted curve in either direction with a large enough effect; inconclusive = small, poorly fitted or top-dose-only effect, or another doubt; also: % is scaled to controls: 0 for no effect and ±100 for the full control effect
Starred values were filed as active, the others as inactive; [ ] = dose if it differs, or a comment. Shown are actives, neighbours in structure and some others; about 3.6% of the full set was active somewhere. Unless noted, calls follow the shape of the dose curve; as a rule, active = well fitted curve in the direction sought with a large enough effect; inconclusive = small, poorly fitted or top-dose-only effect, or another doubt; inactive = no such curve, though single readings can be large; an effect the other way counts as inactive or inconclusive. Potency is read from the fitted curve at half-maximal effect.

What do the screens show for `CCn1c2ccccc2c2nnc(SCc3ccccc3)nc21`?
CRE-bla Fsk: 3.2µM*; Tau fil binding: -22%; 15-hLO inh: -4%; IkB sig inh: inconclusive; Hsp90 Hop PPI: -7%[2.3 µM]

Results for CCOC(=O)c1oc2ccccc2c1NC(=O)COC ?
CRE-bla Fsk: inconclusive; Tau fil binding: 5%; 15-hLO inh: -11%; IkB sig inh: -2%; Hsp90 Hop PPI: -3%

What do the screens show for `CCC(=O)NCCn1c(C)cc2ccccc21`?
CRE-bla Fsk: 10µM*; Tau fil binding: 10%; 15-hLO inh: -9%; IkB sig inh: -2%; Hsp90 Hop PPI: -2%

Results for Cc1cc(Cl)ccc1NC(=O)CN1C(=O)CSc2ccc(S(=O)(=O)N(C)C)cc21 ?
IkB sig inh: 1%

Results for Cc1cc(C)n2cc(CSc3nc4cc(Cl)ccc4o3)nc2n1 ?
CRE-bla Fsk: inconclusive; Tau fil binding: 11%; 15-hLO inh: 0%; IkB sig inh: 0%; Hsp90 Hop PPI: 2%

Results for CC1CCC2C(C1)c1sc(=O)[nH]c1SC2(C)C (stereo unspecified) ?
CRE-bla Fsk: 10µM*; Tau fil binding: 29%; 15-hLO inh: -29%; IkB sig inh: 1%; Hsp90 Hop PPI: -9%

Results for COc1cccc(-n2nnc3c(=O)n(Cc4cccc(C)c4)cnc32)c1 ?
CRE-bla Fsk: 10µM*; Tau fil binding: 284%; 15-hLO inh: -16%; IkB sig inh: 0%; Hsp90 Hop PPI: -2%

How did CN(C)C=NC(=O)/C(C#N)=C1\CCc2ccccc2N1 do in these assays?
CRE-bla Fsk: 0%; Tau fil binding: -4%; 15-hLO inh: 7.9µM*; IkB sig inh: -2%; Hsp90 Hop PPI: -5%

Results for N#Cc1cccc(-c2nc3cnc(N4CCOCC4)nc3n(C[C@H]3CCCO3)c2=O)c1 ?
CRE-bla Fsk: inconclusive; Tau fil binding: 21%; 15-hLO inh: -11%; IkB sig inh: 1%[11.4 µM]; Hsp90 Hop PPI: -4%

How did COc1ccc(NC(=O)c2sc3nc[nH]c(=O)c3c2C)cc1OC do in these assays?
IkB sig inh: -3%

What do the screens show for `Cc1ccc(N)cc1O`?
CRE-bla Fsk: -18%; Tau fil binding: 4%; 15-hLO inh: -28%; IkB sig inh: 2%; Hsp90 Hop PPI: -13%

Results for CCN1C(=O)c2cccc3c(S(=O)(=O)Nc4ncccc4C)ccc1c23 ?
CRE-bla Fsk: 5µM*; Tau fil binding: 1%; 15-hLO inh: inconclusive; IkB sig inh: 2%; Hsp90 Hop PPI: 4%

What do the screens show for `Cc1cc(C)c2nc3s/c(=C/c4ccc5c(c4)n(C)c(=O)n5C)c(=O)n3c2c1`?
CRE-bla Fsk: 2%; Tau fil binding: 25µM*; 15-hLO inh: -5%; IkB sig inh: 3%; Hsp90 Hop PPI: -2%

How did CCOCCCNc1nc2c(S(=O)(=O)c3ccc(CC)cc3)nnn2c2ccc(Cl)cc12 do in these assays?
IkB sig inh: 1%

Results for O=C(Nc1ccccc1C(F)(F)F)N1CC=C(c2c[nH]c3ccccc23)CC1 ?
IkB sig inh: -2%

How did Nc1nc(CSc2nc3ccccc3[nH]2)nc(N2CCOCC2)n1 do in these assays?
CRE-bla Fsk: 10µM*; Tau fil binding: 11%; 15-hLO inh: 8%; IkB sig inh: -1%; Hsp90 Hop PPI: -5%

Results for O=c1c2c3nc4ccccc4nc3n(Cc3ccccc3)c2ncn1Cc1ccco1 ?
CRE-bla Fsk: 7%; Tau fil binding: 10µM*; 15-hLO inh: inconclusive; IkB sig inh: inconclusive; Hsp90 Hop PPI: -3%

What do the screens show for `CNC(=O)C1CCC(Cn2c(=O)c3sccc3n(CC(=O)Nc3cc(C)cc(C)c3)c2=O)CC1` (stereo unspecified)?
IkB sig inh: 0%

What do the screens show for `Cc1n[nH]c(C)c1N1C(=O)c2cccc3cc(Br)cc(c23)C1=O`?
CRE-bla Fsk: 23%; Tau fil binding: 16µM*; 15-hLO inh: inconclusive; IkB sig inh: -4%; Hsp90 Hop PPI: -4%

How did O=C1C2C3CCCC3=C3CCCC3C2C(=O)N1c1ccc(Cl)cc1 (stereo unspecified) do in these assays?
CRE-bla Fsk: -5%; Tau fil binding: 14%; 15-hLO inh: inconclusive; IkB sig inh: 16%; Hsp90 Hop PPI: -9%

What do the screens show for `COc1ccc(Nc2cc(C)nc3nc(C)nn23)cc1Cl`?
CRE-bla Fsk: inconclusive; Tau fil binding: 18%; 15-hLO inh: 37%; IkB sig inh: 1%; Hsp90 Hop PPI: 1%

What do the screens show for `Nc1ccc(N2CCCCCC2)cc1`?
CRE-bla Fsk: -6%; Tau fil binding: 10µM*; 15-hLO inh: 3.2µM*; IkB sig inh: inconclusive; Hsp90 Hop PPI: inconclusive

How did Cc1c(=O)n(OCc2ccccc2F)c2ccccc2[n+]1[O-] do in these assays?
CRE-bla Fsk: inconclusive; Tau fil binding: inconclusive; 15-hLO inh: 0%; IkB sig inh: -3%; Hsp90 Hop PPI: -9%

Results for COc1cccc(CNC(=O)c2cc3c(=O)oc4ccc(C)cc4c3s2)c1 ?
IkB sig inh: -1%

How did COc1ccc(NC(=O)c2c(OC)cccc2OC)c(OC)c1 do in these assays?
CRE-bla Fsk: 6%; Tau fil binding: 16µM*; 15-hLO inh: -3%; IkB sig inh: 2%; Hsp90 Hop PPI: inconclusive

Results for CNS(=O)(=O)c1cn(CC(=O)Nc2ccc(C)c(N(C)C)c2)cc1S(=O)(=O)NC ?
IkB sig inh: 0%

What do the screens show for `CC(C)c1nc(SCc2ccccn2)c2c(=O)n(C)c(=O)n(C)c2n1`?
CRE-bla Fsk: 5µM*; Tau fil binding: 73%; 15-hLO inh: -2%; IkB sig inh: 3%; Hsp90 Hop PPI: 2%

Results for COC(=O)c1ccc(C2c3c(oc4ccccc4c3=O)C(=O)N2c2nc(C)c(C(=O)OC)s2)cc1 (stereo unspecified) ?
IkB sig inh: 1%

How did CC(C)(C)c1cc(C(c2cccnc2)N2CCN(CCO)CC2)cc(C(C)(C)C)c1O (stereo unspecified) do in these assays?
CRE-bla Fsk: inconclusive; Tau fil binding: -4%; 15-hLO inh: inconclusive; IkB sig inh: inconclusive; Hsp90 Hop PPI: -6%

How did O=C(O)c1ccc2c3c1cccc3c(=O)n1c3ccccc3nc21 do in these assays?
CRE-bla Fsk: 5µM*; Tau fil binding: 37%; 15-hLO inh: -12%[25.6 µM]; IkB sig inh: 0%; Hsp90 Hop PPI: -5%

Results for COc1ccc(CCNC(=O)c2cc3c(=O)[nH]c4ccc(C)cc4c3s2)cc1OC ?
IkB sig inh: 0%

What do the screens show for `O=C(OCC1OC(OC(=O)c2cc(O)c(O)c(OC(=O)c3cc(O)c(O)c(O)c3)c2)[C@@H](OC(=O)c2cc(O)c(O)c(OC(=O)c3cc(O)c(O)c(O)c3)c2)C(OC(=O)c2cc(O)c(O)c(OC(=O)c3cc(O)c(O)c(O)c3)c2)C1OC(=O)c1cc(O)c(O)c(OC(=O)c2cc(O)c(O)c(O)c2)c1)c1cc(O)c(O)c(OC(=O)c2cc(O)c(O)c(O)c2)c1` (stereo partly specified)?
15-hLO inh: 0.5µM*

How did CCOC(=O)Cn1c(CN2CC(C)OC(C)C2)nc2c1c(=O)n(C)c(=O)n2C (stereo unspecified) do in these assays?
CRE-bla Fsk: 26%; Tau fil binding: 19%; 15-hLO inh: 7.9µM*; IkB sig inh: 7%; Hsp90 Hop PPI: -10%
